The values that follow come from PubChem BioAssay AID435022 (Sanford-Burnham Center for Chemical Genomics, 2010).

The structures appear in SMILES notation. Screen size: about 330,000 compounds; about 1,100 (0.33%) were called active. For the sample, actives were picked, then their nearest neighbours and some compounds at random. A number with no mark means an inactive call. No stated cut-off is given here; in the data, active means inhibition above about 35%; inactive means the rest.

A short description of the assay: lowers stimulated NF-kB luciferase signal in 697 B cells – cell-based, luminescence, uHTS, B-cell NF-kB inhibitor project, primary screen (AID 435022). The conditions noted are these: 697 B-cell NF-kB luciferase reporter, PMA/ionomycin, 16 h; at 4 µM; hits give high values.
Regarding `O=C(CN1CCN(c2ccc(O)cc2)CC1)NC1CCCc2ccccc21` (configuration not stated), the inhibition is 6.1%. With `C=CCN1C(=NC(=O)COc2ccccc2)SC2CS(=O)(=O)CC21` (configuration not stated) the figure was -20.6%.

With `COc1ccc(CNC(=O)CNC(=O)c2sc3ccccc3c2Cl)cc1OC`, the inhibition is 35% (active).

With `COc1ccc(/C=C2\SC(=S)N(CCC(=O)Nc3ccccn3)C2=O)cc1OC`, the inhibition was 47.5% (active). With `O=C(Nc1ccc(C(F)(F)F)cc1)c1cccc(-n2cnnn2)c1` the figure was -26.7%; with `Cc1ccc(NC(=O)CSc2nnc(CNC(=O)c3ccccc3F)o2)cc1`, 0.808%. With `O=C(CSC1=NS(=O)(=O)c2cc(F)ccc2N1)Nc1ccccc1F` the figure was 1.35%; with `O=C(C1CCC1)N1CCN(S(=O)(=O)c2ccc([N+](=O)[O-])cc2)CC1`, 38.2% (active).

Turning to `Cc1nc2ccccc2c(=O)n1-c1ccc(F)c(NC(=O)c2cccs2)c1`, the inhibition is -10.2%. With `CCOC(=O)C1CCN(C(=O)C2CCCN(S(=O)(=O)c3ccc(OC)c(Cl)c3)C2)CC1` (configuration not stated) the figure was -44.7%; with `O=C(NCCCN1CCOCC1)c1cc(-c2ccc(Cl)cc2)on1`, 46.3% (active). Next, `O=c1cc(-c2ccccc2)nc(N2CCCCC2)[nH]1`: 11.5%; `Cc1ccc(C)c(NC(=O)CN(C)C(=O)COc2ccc3ccccc3c2)c1`: 1.04%; `COc1cc(F)c(C2=CC(=O)CC(C)(C)C2)cc1F`: 4.27%. With `Cc1cccc(C(=O)Nc2ccc(C(=O)/C=C/c3cccs3)cc2)c1` the figure was 6.21%; with `CCN(CCCNC(=O)CSc1cc(=O)n(C)c2cc(Cl)ccc12)Cc1ccccc1`, 2.99%; with `CCCCc1nnc(NC(=O)CSc2nc(N)cc(=O)[nH]2)s1`, 13.3%.

For the molecule `O=C(Nc1cccnc1)c1cc([N+](=O)[O-])ccc1Cl`, the inhibition was 12.2%. Next, `CNC(=O)c1ccc(NC(=O)c2cccc(C(F)(F)F)c2)cc1`: 40.3% (active). With `CN(C)CCCn1c(SCCN2C(=O)c3ccccc3C2=O)nc2ccccc2c1=O`, the inhibition was -8.89%. Next, `Cc1cc(C(=O)CSc2nc(N)cc(=O)[nH]2)c(C)n1-c1cccc(F)c1`: -32.2%. For `CC(=O)Nc1nc(C)c(Cc2ccccc2)c(=O)[nH]1`, the inhibition is 16.1%. Take `CC1(C)Cc2c(cnn2-c2cccc(F)c2)C(NC(=O)c2cc[n+]([O-])cc2)C1` (configuration not stated): the inhibition was -12.6%. Consider `O=C1/C(=C/c2ccc(F)cc2)SC(=S)N1CCCC(=O)N1CCCCC1CCO` (configuration not stated), for which the inhibition is -3.3%. Next, `COc1ccc(NC(=O)Nc2ccc3c(c2)C(=O)N([C@H](C)CO)C[C@H](C)[C@@H](CN(C)C(=O)Nc2ccc4c(c2)OCO4)O3)cc1`: -1.97%; `S=C(c1ccc(-c2ccccc2)o1)N1CCCCC1`: -134%. With `CC(=O)c1cnc(SCC(=O)O)nc1C` the figure was 10%; with `COc1ccc(C=C(C#N)C#N)c(CSc2ccccn2)c1`, 7.7%. Consider `CC(C)n1cnc2c(Nc3cccc(Cl)c3)nc(N(CCO)CCCO)nc21`, for which the inhibition was -41.1%. With `COC1(C2=NCCN2)COc2ccccc2O1` (configuration not stated) the figure was 17.1%; with `C=CCOc1ccc(/C=C2\SC(=S)N(CCC(=O)O)C2=O)cc1`, 62.4% (active); with `CCN1C(=O)[C@H]2[C@@H](c3ccc(C)cc3)N3C(=O)N(c4cccc(Br)c4)C(=O)[C@@]3(CC)[C@H]2C1=O`, -2.44%. Next, `Cc1nc(Cl)c(C#N)c2c1CCCC2`: 22.3%.

`Cc1cccc(C(=O)Nc2ccc(Oc3cnccn3)cc2)c1`: the inhibition was -6.59%. Next, `O=C(Cn1cnc2ccccc2c1=O)NNC(=O)c1ccccc1F`: 1.67%. For `O=C(C(NS(=O)(=O)c1cccc2nsnc12)c1ccccc1)N1CCN(c2ccccc2)CC1` (configuration not stated), the inhibition is -0.239%. Next, `O=C(CS(=O)(=O)Cc1ccccc1)Nc1cccnc1`: -24.8%; `Cn1c(=O)c2c(nc(N3CCCCCC3)n2CC(O)COc2ccc(Cl)cc2)n(C)c1=O` (configuration not stated): -3.4%; `Cc1[nH]nc(SCC(=O)NCC(C)C)c1[N+](=O)[O-]`: 9.07%. For `O=C(OCCO)c1cc(Cl)c(C(=O)OCCO)cc1Cl`, the inhibition is 19.5%. With `COc1ccc(-c2cc(C(=O)NCCCN3CCOCC3)no2)cc1` the figure was 28.1%; with `COc1ccccc1NC(=O)C1=C(C)Nc2nnnn2C1c1cccc(Br)c1` (configuration not stated), -22.3%; with `CC(C)(C)c1ccc(Oc2ccc(N)cc2)cc1`, 79% (active). Take `O=C(CCCC(=O)N1CCN(c2cccc(Cl)c2)CC1)c1ccccc1`: the inhibition is 5.77%. With `O=C(Nc1ccc2c(c1)OCO2)C1CC(c2c(F)cccc2Cl)=NO1` (configuration not stated) the figure was 10.7%; with `C=CCSc1nc(N)cc(=O)[nH]1`, 36.8% (active).

`O=C(c1ccco1)N1CCN(CC(=O)N(C2CCCCC2)C2CCS(=O)(=O)C2)CC1` (configuration not stated): the inhibition is -18.1%.

As for `Cn1c(=O)cc(SCC(=O)N2CCN(C(=O)c3ccco3)CC2)c2ccccc21`, the inhibition was -1.63%. Next, `Cc1ccc(NC(=O)c2cc([N+](=O)[O-])ccc2Cl)c(O)c1`: 38.8% (active); `CC(=O)Nc1ccc(C(=O)CSc2nnc(Cc3ccccc3)o2)cc1`: 8.22%. With `CCCNC(=O)c1ccc(N2CCC3(CC2)CC(c2ccc(Cl)cc2)=NO3)c([N+](=O)[O-])c1` the figure was -1.96%. Consider `O=C(CN1C(=O)c2ccccc2S1(=O)=O)NC1CCCCC1`, for which the inhibition was 9.89%. Consider `CCC(C)(C(=O)Nc1ccccc1C)N(C(=O)CNC(C)=O)c1ccc(C)cc1` (configuration not stated), for which the inhibition was 14.7%. Take `C[C@@H]1C[C@@H]2O[C@H]2/C=C\C=C\C(=O)Cc2c(Cl)c(O)cc(O)c2C(=O)O1`: the inhibition is 83.8% (active). For the molecule `COc1ccccc1OCc1nnc(SCC(N)=O)n1-c1ccccc1`, the inhibition is -18.9%. For `CN1CCN(CCCCOc2ccccc2-c2ccccc2)CC1`, the inhibition was -15%. In the case of `CN1CCN(C(=O)CCc2nc(-c3ccc(Cl)cc3)no2)CC1`, the inhibition is -2.08%. As for `Cc1n[nH]c(C)c1S(=O)(=O)N1CCCC(C(=O)Nc2ccc(Br)cc2)C1` (configuration not stated), the inhibition was -12.3%. With `Cc1ccccc1-c1cc(C(=O)NCc2cccs2)n(CC2CC(c3cccnc3)=NO2)n1` (configuration not stated) the figure was -9.9%. With `COc1ccc(CNC(=O)C2CCCC2)cc1` the figure was 9.55%. Turning to `CN=c1scc(-c2cc(OC)ccc2OC)n1/N=C/c1c(C)[nH]c2ccccc12`, the inhibition is -18%. With `CN(C(=O)CC(NC(=O)c1ccccc1)(c1ccccc1)c1ccccc1)c1ccccc1` the figure was 12%; with `CCCCCCCCCCOC(=O)C[N+](C)(C)CC1CCCCC1O` (configuration not stated), 10.5%; with `Cc1ccccc1C(=O)NNC(=O)CN1C(=O)c2ccccc2C1=O`, 8.67%. As to `Cc1[nH][nH]c(=O)c1C(c1ccc(-c2ccc(Cl)cc2)o1)c1c(C)[nH][nH]c1=O`, the inhibition was 15.2%. With `Cc1cccc(C(=O)Nc2ccc(CC(=O)O)cc2)c1` the figure was 40.2% (active).

Take `COc1ccc(S(=O)(=O)N2CCN(C(=O)c3cccs3)CC2)cc1OC`: the inhibition was 10.3%.

As for `C[C@@]12C(=O)N(c3cccc(Br)c3)C(=O)N1[C@H](c1ccc(Cl)cc1)[C@@H]1C(=O)N(C3CCCCC3)C(=O)[C@@H]12`, the inhibition is -15.6%.

Regarding `COC(=O)c1ccccc1NC(=O)C1CC(=O)N(c2ccc(OC)cc2)C1` (configuration not stated), the inhibition is 2.44%.

`CCOc1ccc(C(c2c(C)[nH][nH]c2=O)c2c(C)[nH][nH]c2=O)cc1OCC`: the inhibition is 35.5% (active). `CN(CC(=O)NCc1ccncc1)S(=O)(=O)c1ccc(Br)cc1`: the inhibition is 12.7%. Regarding `O=C(O)C1=C[C@H](c2cccs2)C[C@H](OCCCCO)O1`, the inhibition is 27.6%.

For the molecule `CN(C)S(=O)(=O)c1ccc(N2CCCC2)c(C(=O)Nc2ccc(Br)cc2F)c1`, the inhibition is 9.57%. Consider `Cc1ccccc1Cn1c2ccccc2c2cnn(CC(=O)NCc3ccco3)c(=O)c21`, for which the inhibition is -4.9%.

For the molecule `COC(=O)c1c(NC(=O)COC(=O)[C@@H](NS(=O)(=O)c2ccccc2)C(C)C)sc2c1CCC2`, the inhibition was 10.3%.

With `COc1ccc(CNC(=O)c2ccc(Br)s2)cc1OC`, the inhibition is -2.07%. With `CCOC(=O)c1c(C)n(C)c2ccc(OC)c(NS(=O)(=O)CC)c12` the figure was -4.31%; with `Cc1cc(Nc2cc(N3CCN(C)CC3)nc(Sc3ccc(NC(=O)C4CC4)cc3)n2)n[nH]1`, 37% (active).

Turning to `Cc1cc(C)nc(N2CCC(C(=O)Nc3ccc4c(c3)OCCO4)CC2)n1`, the inhibition is -5.99%. Next, `CCCc1nc2c(C)cc(-c3nc4ccccc4n3C)cc2n1Cc1ccc(-c2ccccc2C(=O)O)cc1`: 44.7% (active); `O=C(Nc1ccccc1N1CCN(C(=O)c2ccccc2)CC1)c1ccco1`: 6.77%; `COc1ccc(C(=O)n2nc(C)c(Br)c2C)cc1OC`: -0.0717%. As to `COc1ccc(C(=O)NC2CC(C)(C)Cc3c2cnn3-c2ccccc2C)o1` (configuration not stated), the inhibition is 4.57%. With `CC1CCCN(C(=O)CN2C(=O)c3ccccc3S2(=O)=O)C1` (configuration not stated) the figure was -17.2%. In the case of `Cn1c(-c2ccc(F)cc2)cc2onc(-c3ccccc3Cl)c2c1=O`, the inhibition was -275%. Consider `O=C(O)c1n[nH]nc1-c1ccccc1`, for which the inhibition is 14.7%. In the case of `C=CCC[C@@H](Cc1ccc(F)cc1)C(=O)O[C@H](CNC(=O)[C@H](CC=C)CC(=O)N(CCO)Cc1ccccc1)c1ccccc1`, the inhibition is 1.62%.

For the molecule `CCOC(=O)C1=C(O)/C(=C/c2cc(C)n(-c3ccccc3)c2C)N=C1C`, the inhibition is -12.5%.

For the molecule `Cn1c(=O)cc(SCC(=O)N2CCCC2)c2cc(Cl)ccc21`, the inhibition was 52.4% (active). As for `Cc1ccc(C)c(OCC(=O)NNC(=O)C2CCC2)c1`, the inhibition was 0.932%.

With `COc1ccc(OCC(=O)NN2Cc3ccccc3C2=N)cc1`, the inhibition is 0.554%. Consider `CN(C)c1ccc(-n2cccc2/C=N/n2cnnc2)cc1`, for which the inhibition was -4.94%.
